Most compounds without a hit are left out; they make up all but 7% or so of the library.
D3 antag = blocks the human D3 dopamine receptor; P35462; D3R cells, DiscoveRx beta-arrestin luminescence, antagonist mode; active compounds read low; max response, negative = inhibition, %; actives 2.5% (n = 360,000); in the data active = max response below about -50%; inconclusive = no clear call, values can overlap the other calls; also: % is scaled to controls: 0 for no effect and ±100 for the full control effect
Target sequence (P35462 whole entry, looked up): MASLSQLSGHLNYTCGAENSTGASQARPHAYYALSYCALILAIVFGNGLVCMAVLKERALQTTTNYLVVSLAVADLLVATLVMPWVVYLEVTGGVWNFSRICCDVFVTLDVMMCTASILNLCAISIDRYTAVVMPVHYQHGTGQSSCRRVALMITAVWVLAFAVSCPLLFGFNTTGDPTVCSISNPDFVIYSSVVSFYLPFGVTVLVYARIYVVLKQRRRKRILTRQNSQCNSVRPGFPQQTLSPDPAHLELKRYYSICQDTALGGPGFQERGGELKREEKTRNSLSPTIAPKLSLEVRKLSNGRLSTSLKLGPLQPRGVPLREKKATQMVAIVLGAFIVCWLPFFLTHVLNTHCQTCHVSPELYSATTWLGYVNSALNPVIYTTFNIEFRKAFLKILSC
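Cells plated overnight at 1500 cells/well, then exposed to library compounds with dopamine controls for 90 minutes at 37 degrees C. DiscoveRx reagent added for 30–60 minutes at room temperature; luminescence read, quantitative HTS format.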
IL-1B inflam inh = inhibitors of inflammasome signaling (IL-1 beta secretion); THP-1 LPS/ATP IL-1B secretion, AlphaLISA, 16 h; active compounds read low; activity change, % at 57.5 µM; actives 4.7% (n = 360,000); in the data active = activity change below about -50%; inconclusive = mostly about -30% to -49%; also: % is scaled to controls: 0 for no effect and ±100 for the full control effect
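Secreted IL-1B measured by AlphaLISA bead assay after 16 h compound exposure of THP-1 cells; compounds (final up to 57.5 uM) added 1 h before LPS (250 ng/mL) and ATP (1.25 mM) stimulation; lower signal means less secretion.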
ATXN2 expr inh = ATXN2 expression inhibition | HEK-293 ATXN2-luciferase reporter, luminescence, 24 h | Potency, µM (top dose mostly 57 µM), for the others: top-dose activity change, negative = inhibition, hits mostly inhibitors | actives 0.72% (n = 360,000); also: potency is read from the fitted curve at half-maximal effect; % is scaled to controls: 0 for no effect and ±100 for the full control effect; nearly all actives have a fitted effect of over 55% in size
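qHTS (up to 57 uM final) was run with 24 h compound exposure of reporter cells at 37 °C. Each well was multiplexed: SteadyGlo luminescence measured ATXN2-luciferase expression after a fluorogenic Gly-Phe-AFC viability readout (25 uM final).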
S2 tox = reduces viability in counter-screen for ATXN expression inhibitors; Potency, µM (highest dose often 56.7 µM), hits mostly cytotoxic; S2 cells (HEK-293 line with an ATXN2-luciferase reporter) viability, CellTiter-Fluor protease fluorescence, 24 h; AID 651635; actives 0.49% (n = 400,000); also: potency is read from the fitted curve at half-maximal effect; nearly all actives have a fitted effect of over 40% in size
a7 integrin act = activators of alpha7 integrin expression for muscular dystrophy; alpha7betagal myoblasts, beta-gal FDG fluorescence, 48 h; Potency, µM (series often up to 38.3 µM), inactives show at the top dose activation, actives largely listed as activators; actives 0.064% (n = 350,000);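 also: potency is read from the fitted curve at half-maximal effect; 100% = response of the positive control SU9516; nearly all actives have a fitted effect of over 60% in size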
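Alpha7betagal+/- myoblasts (passage 13) were plated 16-24 hr, then exposed to compounds (1:260 dilution of DMSO stock) for 48 hours at 37C. After MPER lysis, β-galactosidase reporter activity was read as FDG fluorescence (ex 480/em 540) after 30 minutes.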
D3 ag = agonists of human D3 dopamine receptor. D3R DiscoveRx beta-arrestin cells, luminescence, 90 min. P35462. actives 0.58% (n = 410,000). max activation, %; in the data active = max activation above about 30%; also: 0% is about no effect
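Agonist mode: compounds and dopamine controls were applied to plated cells for 90 min at 37 degrees C after an overnight attachment at 1500 cells/well. Luminescent read-out followed 30 - 60 minutes at room temperature with DiscoveRx detection reagent.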
Active calls of the source: *; i = inactive; ? = inconclusive; . = not tested or not shown; ! = a repeat was not active; [ ] = another dose, or the depositor's remark. Unless noted, calls follow the shape of the dose curve; as a rule, active = well fitted curve in the direction sought with a large enough effect; inconclusive = small, poorly fitted or top-dose-only effect, or another doubt; inactive = no such curve, though single readings can be large; an effect the other way counts as inactive or inconclusive.

SMILES	D3 antag	IL-1B inflam inh	ATXN2 expr inh	S2 tox	a7 integrin act	D3 ag
COc1cc(OC)c(NS(=O)(=O)c2cccc(C(=O)OCC(=O)NCC3CCCO3)c2)cc1Cl (centres undefined)	0	11	1%	i	?	3
CC(C)(C)OC(=O)CNC(=O)c1[nH]cnc1C(=O)NCCCCCNC(=O)OC(C)(C)C	74	1	?	?	-38%	55*
COCCN(CCOC)C(=O)c1cc2sc3ccccc3c2s1	-10	?	1%	i	5%	0
COc1ccc(NC(=O)COC(=O)c2cc(SC)ccc2Cl)c(OC)c1	-4	13	-5%	i	6%	32*
CCCc1cc(=O)[nH]c(Nc2cc(OC)ccc2OC)n1	-52*	18	-3%	i	15%	-23
CCOC(=O)CCC(=O)Nc1nnc2n1CCS2	.	.	-3%	i	.	-4
CCN1CCN(Cc2ccc(NC(=O)c3ccc(C)c(NC(=O)c4c[nH]c5cc(C(F)(F)F)ccc5c4=O)c3)cc2C(F)(F)F)CC1	1	-105*	4µM*!	7.1µM*	-59%	3
COC(=O)c1ccccc1NC(=O)Nc1c(C)n(C)n(-c2ccccc2)c1=O	16	0	0%	i	5%	-7
COCCNc1nc(Oc2ccc(C(N)=O)cc2)c2sccc2n1	-2	-20	2%	i	.	43*
CCN1CCN(Cc2ccc(NC(=O)c3cc(NC(=O)c4cc(-c5ccc(OC)cc5)n[nH]4)cc(OC)c3)cc2C(F)(F)F)CC1	-13	0	14µM*	18µM*	-49%	-31
Cc1cc(-c2ccc(F)cc2)nc2cc(C(N)=O)nn12	-76*	-23	0%	i	12%	-16
COc1cc(/C=N/n2c(-c3cc(C)[nH]n3)n[nH]c2=S)ccc1O	?	39	4%	i	-3%	10
Cc1ccc2c(c1)c1c(n2CC(O)CN2CCCCCC2)CCCC1 (centres undefined)	-68*	-74*	-29%	?	-62%	-2
CC(C)(C)NC(=O)N1CCn2cccc2C1c1ccccc1F (centres undefined)	1	-22	-3%	i	-23%	4
Cc1ccc(N2CC(C(=O)OCC(=O)c3ccc(F)cc3)CC2=O)cc1 (centres undefined)	10	5	19%	i	15%	7
C[C@H](O)C#Cc1cnc2c(c1)C(=O)N([C@H](C)CO)C[C@@H](C)[C@@H](CN(C)Cc1ccc(-c3ccccc3)cc1)O2	-27	-108*	?	?	1%	-7
O=C(NCc1ccc2c(c1)OCO2)c1c(F)c(F)c(F)c(F)c1F	9	-65*	1%	i	-14%	-1
CCOC(=O)C1=CCC(c2cccc(Cl)c2)N(S(=O)(=O)c2ccc(C)cc2)C1 (centres undefined)	0	34	11%	i	.	-11
CC(CCN1CCOCC1)c1ccccc1 (centres undefined)	-12	-9	3%	i	-11%	-2
Cc1c(CCO)c(=O)oc2n[nH]c(-c3ccccc3)c12	-10	-61*	-24%	i	21%	11
Fc1ccc(COc2ccc3ccccc3c2CNc2nn[nH]n2)cc1	-20	-10	-12%[11.3 µM]	i	-3%	-2
COc1ccc(/C=C/C(=O)Nc2ccccc2C(=O)O)cc1	4	29	?	i	-39%	-1
CC(C)(C)OC(=O)NCc1ccc(CNC(=O)c2[nH]cnc2C(=O)N[C@@H](Cc2ccccc2)C(=O)OCc2ccccc2)cc1	14	4	-8%	i	-16%	7
COc1cc(/C=C(/C#N)C(=O)NC(C)c2ccccc2)cc(OC)c1O (centres undefined)	-10	-2	-1%	i	-20%	-9
COc1ccc(C(=O)CSc2n[nH]c(-c3ccco3)n2)cc1	-59*	-2	0%	i	7%	4
SMILES	D3 antag	IL-1B inflam inh	ATXN2 expr inh	S2 tox	a7 integrin act	D3 ag
O=C(Cc1cccs1)NC(Cc1c[nH]c2ccccc12)C(=O)O (centres undefined)	2	-13	17%	i	-15%	-9
COc1cc(CNc2ccc3[nH]c(=O)[nH]c3c2)ccc1OCc1cccc(C)c1	6	-76*	8%	?	-7%	27
O=C(CCN1CCC(c2ccccc2)C1)c1ccc2c(c1)OCCO2 (centres undefined)	-66*	-14	-20%	i	.	-87
O=C(C[n+]1ccccc1)N1CCCc2ccccc21	-53*	0	.	i	-11%	-5
Cc1cc(C(=O)COC(=O)c2ccccc2O)c(C)n1Cc1cccs1	29	?	0.71µM*	i	-37%	17
CC(C)CCN1C(Nc2ccccc2)=NC[C@@H]1CC(C)C	18	-7	-11%	i	0%	-1
Cc1ccc(-n2ncc3c(NCCc4ccccc4)ncnc32)cc1Cl	.	.	48%	i	.	37*
Clc1ccc(OCCCN2CCc3ccccc3C2)c(Br)c1	-105*	-4	.	i	-15%	-3
C1=C(CCNc2nnnn2-c2ccccc2)CCCC1	-61*	47	-11%	i	-56%	-8
CC(C)C[C@H]1CNC(=O)C(=O)N1CC1CCN(CC2CCC(C(C)(C)C)CC2)CC1 (some centres undefined)	-57*	?	3%	i	10%	-35
CCC1(CC)Cc2ccccc2C(N)=C1C#N	14	23	5%	i	15%	0
Cc1noc(C)c1NC(=O)Nc1cccc2c1O[C@H](CN(C)S(=O)(=O)c1ccc(F)cc1)[C@@H](C)CN([C@H](C)CO)C2=O	-1	5	8%	i	30%	-21
CC(=O)Nc1ccc(NC(=O)c2ccc(-n3c(C)ccc3C)cc2)cc1	-3	-68*	2%	i	-34%	-2
Cc1ccc(OCCN2CCNCC2)c([N+](=O)[O-])c1	-87*	1	8%	i	2%	-11
COc1ccc(Nc2nnc(-c3ccc(C)cc3)c3ccccc23)cc1C(=O)N1CCCCC1	-23	-74*	?	?	-18%	2
CCC(=O)Nc1nonc1-c1nc2ccccc2n1CCC(C)C	27	-9	-9%	i	-17%	6
COc1ccc(/C=N/NC(=O)c2ccoc2C)cc1OC	11	5	2%	i	15%	-6
